Experimental data: ChEMBL document CHEMBL2218924, “A broad activity screen in support of a chemogenomic map for kinase signalling research and drug discovery” (Biochem J, 2013); call rule not given here

Legend:
[1] = biological target: Ephrin type-A receptor 4 (Homo sapiens) (UniProt P54764); conditions: at 1 µM
[2] = biological target: Ephrin type-A receptor 4 (Homo sapiens) (UniProt P54764); conditions: at 10 µM
[3] = biological target: Ephrin type-A receptor 5 (Homo sapiens) (UniProt P54756); conditions: at 1 µM
Ephrin type-A receptor 5 (Homo sapiens), sequence (P54756 whole entry): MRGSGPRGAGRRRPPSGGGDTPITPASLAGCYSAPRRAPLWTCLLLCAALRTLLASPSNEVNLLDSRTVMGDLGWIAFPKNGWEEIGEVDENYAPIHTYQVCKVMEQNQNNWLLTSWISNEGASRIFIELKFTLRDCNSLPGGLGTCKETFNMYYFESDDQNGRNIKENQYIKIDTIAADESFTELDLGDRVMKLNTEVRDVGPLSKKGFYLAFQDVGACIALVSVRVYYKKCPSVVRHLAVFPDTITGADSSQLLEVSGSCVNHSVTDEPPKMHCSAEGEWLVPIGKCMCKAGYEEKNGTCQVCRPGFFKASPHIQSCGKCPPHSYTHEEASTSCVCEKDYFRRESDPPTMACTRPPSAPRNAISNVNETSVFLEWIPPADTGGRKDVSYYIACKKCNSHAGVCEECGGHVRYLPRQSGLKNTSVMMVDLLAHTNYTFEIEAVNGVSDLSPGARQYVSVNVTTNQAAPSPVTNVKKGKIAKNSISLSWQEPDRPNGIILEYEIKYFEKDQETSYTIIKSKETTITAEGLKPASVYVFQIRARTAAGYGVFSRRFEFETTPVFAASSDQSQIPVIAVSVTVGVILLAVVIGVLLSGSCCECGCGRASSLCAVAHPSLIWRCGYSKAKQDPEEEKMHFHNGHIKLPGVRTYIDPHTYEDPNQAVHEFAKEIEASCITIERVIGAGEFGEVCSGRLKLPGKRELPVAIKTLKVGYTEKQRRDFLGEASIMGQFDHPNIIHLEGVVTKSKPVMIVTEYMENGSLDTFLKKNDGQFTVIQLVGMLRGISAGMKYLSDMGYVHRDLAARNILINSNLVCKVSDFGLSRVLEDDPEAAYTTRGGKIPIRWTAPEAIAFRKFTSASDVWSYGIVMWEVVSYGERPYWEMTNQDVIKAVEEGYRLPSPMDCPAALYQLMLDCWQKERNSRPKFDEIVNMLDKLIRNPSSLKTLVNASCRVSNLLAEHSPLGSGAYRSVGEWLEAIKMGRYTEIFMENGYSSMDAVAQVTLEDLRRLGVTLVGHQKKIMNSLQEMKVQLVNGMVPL

[4] = biological target: Ephrin type-A receptor 5 (Homo sapiens) (UniProt P54756); conditions: at 10 µM
[5] = biological target: Ephrin type-A receptor 7 (Homo sapiens) (UniProt Q15375); conditions: at 1 µM
Ephrin type-A receptor 7 (Homo sapiens), sequence (Q15375 28-998 limits assumed): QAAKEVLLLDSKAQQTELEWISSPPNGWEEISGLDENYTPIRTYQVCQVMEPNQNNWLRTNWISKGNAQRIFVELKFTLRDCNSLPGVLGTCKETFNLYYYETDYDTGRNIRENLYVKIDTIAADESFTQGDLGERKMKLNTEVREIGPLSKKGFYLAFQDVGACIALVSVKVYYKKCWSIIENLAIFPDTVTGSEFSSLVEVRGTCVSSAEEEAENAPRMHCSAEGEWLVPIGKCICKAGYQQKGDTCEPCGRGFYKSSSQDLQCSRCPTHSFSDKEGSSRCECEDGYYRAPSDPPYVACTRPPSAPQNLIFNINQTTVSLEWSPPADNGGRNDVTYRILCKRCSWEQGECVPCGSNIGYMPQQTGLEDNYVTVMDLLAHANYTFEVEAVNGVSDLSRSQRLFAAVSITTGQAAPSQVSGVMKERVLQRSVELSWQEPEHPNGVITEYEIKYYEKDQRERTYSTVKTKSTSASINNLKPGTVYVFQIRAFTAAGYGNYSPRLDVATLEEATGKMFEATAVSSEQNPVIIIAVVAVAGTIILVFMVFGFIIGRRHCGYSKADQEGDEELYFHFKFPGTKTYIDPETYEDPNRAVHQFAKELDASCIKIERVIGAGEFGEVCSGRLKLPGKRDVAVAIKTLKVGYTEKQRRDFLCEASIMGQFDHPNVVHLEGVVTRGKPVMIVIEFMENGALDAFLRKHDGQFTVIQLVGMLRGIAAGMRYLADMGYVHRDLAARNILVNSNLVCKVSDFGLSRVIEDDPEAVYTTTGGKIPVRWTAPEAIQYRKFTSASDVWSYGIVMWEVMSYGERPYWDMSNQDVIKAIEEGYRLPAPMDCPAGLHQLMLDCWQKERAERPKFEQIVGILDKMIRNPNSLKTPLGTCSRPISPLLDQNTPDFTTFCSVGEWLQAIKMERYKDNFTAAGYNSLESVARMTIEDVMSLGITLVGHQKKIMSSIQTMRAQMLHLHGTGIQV

[6] = biological target: Ephrin type-A receptor 7 (Homo sapiens) (UniProt Q15375); conditions: at 10 µM
[7] = biological target: T1, Ephrin type-A receptor 8 (Homo sapiens) (UniProt P29322); conditions: at 10 µM
T1 sequence (whole entry): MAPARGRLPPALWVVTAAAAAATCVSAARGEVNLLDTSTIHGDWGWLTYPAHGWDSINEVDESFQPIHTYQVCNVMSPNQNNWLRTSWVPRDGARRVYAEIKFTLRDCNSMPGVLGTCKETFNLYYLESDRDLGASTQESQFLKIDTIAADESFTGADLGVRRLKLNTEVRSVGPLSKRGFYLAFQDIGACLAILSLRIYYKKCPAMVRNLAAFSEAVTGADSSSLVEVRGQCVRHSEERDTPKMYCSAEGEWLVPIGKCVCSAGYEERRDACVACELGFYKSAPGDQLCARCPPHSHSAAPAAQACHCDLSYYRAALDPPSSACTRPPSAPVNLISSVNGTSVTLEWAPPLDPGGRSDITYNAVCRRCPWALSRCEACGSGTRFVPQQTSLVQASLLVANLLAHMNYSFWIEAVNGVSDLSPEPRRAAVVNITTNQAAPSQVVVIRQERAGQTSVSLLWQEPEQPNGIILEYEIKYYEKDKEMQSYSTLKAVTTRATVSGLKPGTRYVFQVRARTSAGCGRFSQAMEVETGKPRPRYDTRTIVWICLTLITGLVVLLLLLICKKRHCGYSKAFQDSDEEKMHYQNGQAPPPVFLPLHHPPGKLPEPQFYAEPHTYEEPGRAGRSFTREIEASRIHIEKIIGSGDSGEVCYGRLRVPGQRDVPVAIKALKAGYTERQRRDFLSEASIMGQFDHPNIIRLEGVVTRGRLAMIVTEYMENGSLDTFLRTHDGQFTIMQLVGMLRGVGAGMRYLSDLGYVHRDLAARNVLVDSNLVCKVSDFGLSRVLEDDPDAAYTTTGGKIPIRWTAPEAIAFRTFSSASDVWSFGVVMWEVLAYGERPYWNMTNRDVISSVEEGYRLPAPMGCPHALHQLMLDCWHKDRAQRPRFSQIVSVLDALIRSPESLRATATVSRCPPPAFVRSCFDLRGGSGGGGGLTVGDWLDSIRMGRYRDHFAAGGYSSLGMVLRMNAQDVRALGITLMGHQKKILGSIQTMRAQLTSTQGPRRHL

[8] = biological target: T2, Ephrin type-B receptor 1 (Homo sapiens) (UniProt P54762); conditions: at 1 µM
T2 sequence (whole entry): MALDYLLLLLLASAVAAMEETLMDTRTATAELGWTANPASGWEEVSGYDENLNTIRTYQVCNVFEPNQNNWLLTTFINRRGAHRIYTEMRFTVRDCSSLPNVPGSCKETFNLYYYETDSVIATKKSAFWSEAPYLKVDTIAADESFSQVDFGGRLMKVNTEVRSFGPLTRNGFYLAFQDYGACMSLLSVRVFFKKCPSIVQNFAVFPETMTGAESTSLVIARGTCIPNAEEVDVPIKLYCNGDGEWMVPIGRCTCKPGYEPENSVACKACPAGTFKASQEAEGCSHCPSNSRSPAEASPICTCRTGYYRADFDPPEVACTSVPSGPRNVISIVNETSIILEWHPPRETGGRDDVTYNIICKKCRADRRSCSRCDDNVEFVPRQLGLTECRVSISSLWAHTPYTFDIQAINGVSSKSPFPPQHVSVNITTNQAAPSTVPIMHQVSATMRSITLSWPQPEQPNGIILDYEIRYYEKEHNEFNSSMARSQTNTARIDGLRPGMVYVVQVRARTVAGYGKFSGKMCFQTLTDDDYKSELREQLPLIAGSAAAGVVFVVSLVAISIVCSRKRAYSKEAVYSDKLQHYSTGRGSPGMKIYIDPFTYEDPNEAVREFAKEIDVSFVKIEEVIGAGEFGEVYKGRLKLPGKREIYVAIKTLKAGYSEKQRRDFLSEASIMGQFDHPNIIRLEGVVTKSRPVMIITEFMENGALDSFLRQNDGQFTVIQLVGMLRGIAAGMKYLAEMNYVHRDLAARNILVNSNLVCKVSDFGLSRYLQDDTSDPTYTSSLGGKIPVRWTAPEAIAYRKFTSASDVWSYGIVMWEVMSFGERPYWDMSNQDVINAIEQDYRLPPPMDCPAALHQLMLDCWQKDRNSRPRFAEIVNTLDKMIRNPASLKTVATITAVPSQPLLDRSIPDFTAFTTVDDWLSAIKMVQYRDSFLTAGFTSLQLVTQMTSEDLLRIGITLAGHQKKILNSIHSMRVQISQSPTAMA

[9] = biological target: T2, Ephrin type-B receptor 1 (Homo sapiens); conditions: at 10 µM
[10] = biological target: T3, Ephrin type-B receptor 2 (Homo sapiens) (UniProt P29323); conditions: at 1 µM
T3 sequence (whole entry): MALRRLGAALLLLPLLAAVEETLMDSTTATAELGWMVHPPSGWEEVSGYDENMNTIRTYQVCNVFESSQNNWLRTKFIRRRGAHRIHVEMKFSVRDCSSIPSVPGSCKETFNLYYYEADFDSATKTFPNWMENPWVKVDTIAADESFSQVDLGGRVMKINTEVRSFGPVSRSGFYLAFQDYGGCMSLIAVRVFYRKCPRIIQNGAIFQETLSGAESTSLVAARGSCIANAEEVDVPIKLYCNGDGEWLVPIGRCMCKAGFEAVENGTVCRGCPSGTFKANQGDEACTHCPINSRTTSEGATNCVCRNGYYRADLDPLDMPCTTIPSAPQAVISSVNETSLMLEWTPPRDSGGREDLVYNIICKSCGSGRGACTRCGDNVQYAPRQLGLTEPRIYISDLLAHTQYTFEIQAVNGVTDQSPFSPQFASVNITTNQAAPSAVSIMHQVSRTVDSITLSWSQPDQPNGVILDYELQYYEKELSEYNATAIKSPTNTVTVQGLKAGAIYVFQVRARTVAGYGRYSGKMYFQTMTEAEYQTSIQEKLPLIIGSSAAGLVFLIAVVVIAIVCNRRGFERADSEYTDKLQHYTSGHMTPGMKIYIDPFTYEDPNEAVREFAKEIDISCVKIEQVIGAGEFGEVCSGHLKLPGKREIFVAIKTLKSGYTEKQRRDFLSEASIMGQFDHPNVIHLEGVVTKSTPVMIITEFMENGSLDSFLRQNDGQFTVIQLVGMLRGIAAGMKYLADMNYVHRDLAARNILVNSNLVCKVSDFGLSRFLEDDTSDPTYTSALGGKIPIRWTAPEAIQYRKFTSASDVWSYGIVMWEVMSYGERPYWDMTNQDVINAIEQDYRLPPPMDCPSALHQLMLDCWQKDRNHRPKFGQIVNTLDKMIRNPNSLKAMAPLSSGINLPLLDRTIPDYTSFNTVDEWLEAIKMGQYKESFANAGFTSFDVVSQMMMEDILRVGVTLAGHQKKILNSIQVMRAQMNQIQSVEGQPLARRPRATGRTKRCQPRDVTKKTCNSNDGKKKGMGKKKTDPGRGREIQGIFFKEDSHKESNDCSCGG

[11] = biological target: T3, Ephrin type-B receptor 2 (Homo sapiens); conditions: at 10 µM
[12] = biological target: T4, Ephrin type-B receptor 3 (Homo sapiens) (UniProt P54753); conditions: at 1 µM
T4 sequence (whole entry): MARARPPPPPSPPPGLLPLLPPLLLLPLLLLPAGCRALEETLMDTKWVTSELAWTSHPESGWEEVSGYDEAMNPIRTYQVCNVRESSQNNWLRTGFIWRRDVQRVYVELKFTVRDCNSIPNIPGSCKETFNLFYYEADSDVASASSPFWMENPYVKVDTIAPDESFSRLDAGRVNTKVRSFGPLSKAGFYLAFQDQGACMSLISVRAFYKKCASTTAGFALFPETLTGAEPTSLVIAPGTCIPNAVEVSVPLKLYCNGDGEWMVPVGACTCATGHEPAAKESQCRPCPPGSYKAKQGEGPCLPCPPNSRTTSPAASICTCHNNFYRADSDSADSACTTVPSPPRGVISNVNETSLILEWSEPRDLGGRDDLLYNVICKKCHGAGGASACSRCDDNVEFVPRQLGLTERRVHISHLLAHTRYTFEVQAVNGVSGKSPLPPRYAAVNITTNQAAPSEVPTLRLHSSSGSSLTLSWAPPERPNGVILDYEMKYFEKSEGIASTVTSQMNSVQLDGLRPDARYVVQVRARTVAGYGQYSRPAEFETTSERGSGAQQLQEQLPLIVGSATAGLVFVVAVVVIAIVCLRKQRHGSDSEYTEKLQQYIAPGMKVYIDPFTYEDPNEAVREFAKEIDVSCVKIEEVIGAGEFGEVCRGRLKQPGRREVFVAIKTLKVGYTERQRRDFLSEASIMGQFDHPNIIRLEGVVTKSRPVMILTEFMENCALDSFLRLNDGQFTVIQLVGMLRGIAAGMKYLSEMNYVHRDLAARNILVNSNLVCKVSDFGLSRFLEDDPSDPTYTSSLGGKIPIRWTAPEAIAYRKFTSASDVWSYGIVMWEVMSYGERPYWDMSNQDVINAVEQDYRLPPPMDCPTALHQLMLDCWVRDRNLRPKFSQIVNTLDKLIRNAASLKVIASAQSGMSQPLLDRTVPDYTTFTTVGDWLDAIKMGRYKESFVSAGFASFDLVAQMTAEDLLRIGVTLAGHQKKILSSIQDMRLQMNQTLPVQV

[13] = biological target: Focal adhesion kinase 1 (Homo sapiens) (UniProt Q05397); conditions: at 1 µM
Focal adhesion kinase 1 (Homo sapiens), sequence (Q05397 2-1052 limits assumed): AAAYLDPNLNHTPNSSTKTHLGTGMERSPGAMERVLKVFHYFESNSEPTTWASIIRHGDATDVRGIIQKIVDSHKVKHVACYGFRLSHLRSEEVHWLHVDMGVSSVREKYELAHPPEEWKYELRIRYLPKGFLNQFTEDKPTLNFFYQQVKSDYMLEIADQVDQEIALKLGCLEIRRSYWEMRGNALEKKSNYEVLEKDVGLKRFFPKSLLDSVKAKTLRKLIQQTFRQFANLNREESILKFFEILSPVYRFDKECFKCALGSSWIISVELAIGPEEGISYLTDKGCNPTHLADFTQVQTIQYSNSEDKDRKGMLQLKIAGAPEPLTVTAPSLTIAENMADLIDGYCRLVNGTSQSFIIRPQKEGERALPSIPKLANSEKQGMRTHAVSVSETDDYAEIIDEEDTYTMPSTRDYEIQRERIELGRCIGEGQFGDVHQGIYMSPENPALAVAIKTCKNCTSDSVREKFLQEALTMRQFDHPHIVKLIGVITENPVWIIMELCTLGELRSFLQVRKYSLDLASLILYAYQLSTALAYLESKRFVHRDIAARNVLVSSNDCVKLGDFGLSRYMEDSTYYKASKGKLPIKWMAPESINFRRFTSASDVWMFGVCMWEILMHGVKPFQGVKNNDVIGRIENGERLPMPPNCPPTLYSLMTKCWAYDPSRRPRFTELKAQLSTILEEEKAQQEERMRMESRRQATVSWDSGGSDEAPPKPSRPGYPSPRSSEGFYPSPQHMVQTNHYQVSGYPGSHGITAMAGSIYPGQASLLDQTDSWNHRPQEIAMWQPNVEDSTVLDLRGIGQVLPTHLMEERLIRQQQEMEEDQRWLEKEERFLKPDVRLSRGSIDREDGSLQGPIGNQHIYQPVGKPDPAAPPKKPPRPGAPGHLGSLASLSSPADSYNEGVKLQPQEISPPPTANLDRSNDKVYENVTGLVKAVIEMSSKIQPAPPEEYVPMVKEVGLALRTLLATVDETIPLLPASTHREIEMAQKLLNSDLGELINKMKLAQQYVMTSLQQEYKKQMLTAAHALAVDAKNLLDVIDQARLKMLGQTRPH

Ephrin type-A receptor 4 (Homo sapiens), sequence (P54764 whole entry): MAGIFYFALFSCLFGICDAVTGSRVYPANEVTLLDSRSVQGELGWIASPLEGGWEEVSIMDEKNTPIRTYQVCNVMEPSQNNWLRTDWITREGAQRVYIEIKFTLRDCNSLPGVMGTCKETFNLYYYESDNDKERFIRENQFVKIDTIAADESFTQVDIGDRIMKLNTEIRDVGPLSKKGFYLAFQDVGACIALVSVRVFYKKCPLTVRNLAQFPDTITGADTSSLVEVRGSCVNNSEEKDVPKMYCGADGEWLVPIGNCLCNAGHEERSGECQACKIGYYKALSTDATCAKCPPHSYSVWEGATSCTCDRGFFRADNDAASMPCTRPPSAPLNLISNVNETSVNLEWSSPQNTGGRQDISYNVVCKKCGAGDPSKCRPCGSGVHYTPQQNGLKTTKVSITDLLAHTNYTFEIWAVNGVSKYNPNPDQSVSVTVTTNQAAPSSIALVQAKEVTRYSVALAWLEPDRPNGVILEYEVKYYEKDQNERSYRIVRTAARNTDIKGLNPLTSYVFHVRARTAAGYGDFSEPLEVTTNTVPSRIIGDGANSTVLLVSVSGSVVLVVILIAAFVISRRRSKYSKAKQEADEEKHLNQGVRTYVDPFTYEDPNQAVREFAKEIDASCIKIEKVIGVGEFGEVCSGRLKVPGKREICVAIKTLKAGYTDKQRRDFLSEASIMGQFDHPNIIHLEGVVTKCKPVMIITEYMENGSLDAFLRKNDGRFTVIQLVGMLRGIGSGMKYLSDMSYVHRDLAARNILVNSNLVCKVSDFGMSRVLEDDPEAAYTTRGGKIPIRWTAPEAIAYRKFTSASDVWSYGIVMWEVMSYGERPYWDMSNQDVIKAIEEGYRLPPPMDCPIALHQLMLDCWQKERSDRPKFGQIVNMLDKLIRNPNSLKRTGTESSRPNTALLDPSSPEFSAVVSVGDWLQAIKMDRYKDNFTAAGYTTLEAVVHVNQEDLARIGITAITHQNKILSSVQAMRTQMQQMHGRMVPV

Structure (SMILES): Nc1nc(Nc2ccc(S(N)(=O)=O)cc2)nn1C(=O)c1c(F)cccc1F
- residual activity [1]: 108%
- residual activity [2]: 95%
- residual activity [3]: 103%
- residual activity [4]: 73%
- residual activity [5]: 52%
- residual activity [6]: 8%
- residual activity [7]: 55%
- residual activity [8]: 78%
- residual activity [9]: 14%
- residual activity [10]: 103%
- residual activity [11]: 68%
- residual activity [12]: 115% (inactive)
- residual activity [13]: 102%
